In all, about 2,300 compounds went through this assay and about 1,500 (65%) were called active. How the calls were made is not given here. The set was probably picked from earlier hits. This is one part of the list. Where a call stands in place of a potency, no number is given. Potency and affinity values are given separately.

This assay can be described thus: replicating M. tuberculosis growth inhibition, dose response, non-replicating M. tuberculosis project, H37Rv (AID 492952).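 Further: Mycobacterium tuberculosis grown in culture; growth inhibition read after a week of incubation.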 The conditions noted are these: series mostly up to 50 µM.
As to `CC(C)(C)c1ccc2c(c1)OC(C(=O)N/N=C\c1ccccn1)CO2` (stereo not drawn), the compound was called inactive. As for `CCCOC(=O)c1cc(-c2ccc(C=O)o2)ccc1Cl`, the compound was called inactive.

With `O=C(COC(=O)CC12CC3CC(CC(C3)C1)C2)Nc1cccnc1Cl`, the outcome was inactive. Next, `O=C(NNC(=O)C12CC3CC(CC(C3)C1)C2)c1cnccn1`: “inactive”; `O=C(NC(=S)Nn1cnc2c(cnn2-c2ccccc2)c1=O)c1ccccc1`: “inactive”. For the compound `CCC(C)c1ccc(O)c(/C=N/O)c1` (stereo not drawn), the compound was called inactive. Next, `CSc1ccccc1C(=O)NCc1ccc(S(N)(=O)=O)cc1`: “inactive”; `CCOc1cccc2cc(C(=O)NCc3ccccc3)c(=N)oc12`: “inactive”. For `O=C(CCC1CCCCC1)NCc1ccc(F)cc1`, the call was inactive. Next, `C/C(=N\NC(=O)c1ccc(CN2CCc3ccccc3C2)cc1)c1ccccc1O`: “inactive”. In the case of `O=C(Cc1ccc(F)cc1)Nc1ccc(Cl)cn1`, the call was inactive.

`O=C(c1ccco1)N1CCN(c2ccc(F)cc2)CC1`: the compound was called inactive. With `O=C(NCCC1CCCC1)c1cccs1`, the outcome was inactive.

For `CC(=O)N1CCC(=NNC(=O)c2cccs2)CC1`, the compound was called inactive. Next, `O=C(COC(=O)CC1CCCC1)Nc1ccc(OC(F)F)cc1`: “inactive”; `N/C(=N\OC(=O)CC1CCCCC1)c1ccncc1`: “inactive”; `O=C(COC(=O)C1CCCCC1)Nc1ccccc1OC(F)F`: “inactive”. Regarding `Cc1ccc(CO/N=C/c2c(O)cc(C)oc2=O)cc1`, the call was inactive. As for `Cc1ccc(CCC(=O)Nc2ccccc2F)s1`, the call was inactive. The entry for `O=C(Nc1ccccc1F)c1ccc(Br)o1` is “inactive”. Next, `NC(=O)C1CCN(C2CC(=O)NC2=O)CC1` (stereo not drawn): “inactive”; `COc1ccc(OCCSc2nnc(Cc3cccc4ccccc34)n2N)cc1`: “inactive”.

Take `N/C(=N\OC(=O)c1cccs1)c1ccccc1`: the result was inactive. Regarding `CC1(C)CC(=O)C(C2NCCc3ccccc32)=C(O)C1` (stereo not drawn), the result was inactive. For the compound `O=C(Nc1ccccc1F)c1ccc(CSc2ccccc2)o1`, the call was inactive.

On to `CCCc1cc(C(=O)Nc2cccc(C(C)=O)c2)no1`, for which the compound was classed as inactive. The entry for `Cc1cc(C(=O)NNc2cc(Cl)ccc2Cl)no1` is “inactive”.

In the case of `C[C@@H]1CN=C2N(CCNC(=O)CCC3CCCCC3)[C@H](Cc3ccc(O)cc3)CN21`, the compound was called inactive. With `CCCC(=O)N1CCC(Cc2ccccc2)CC1`, the result was inactive. Next, `CC(C)[C@H]1CN=C2N(C[C@H](C)NC(=O)CCC3CCCCC3)[C@H](Cc3ccc(O)cc3)CN21`: “inactive”; `O=C(CN1CCC(Cc2ccccc2)CC1)NC(=O)NC1CCCCC1`: “inactive”.

For the compound `COc1cc(C=O)ccc1OCCCCOc1ccccc1[N+](=O)[O-]`, the compound was classed as inactive. Next, `CCc1ccc(C2=C/C(=C/c3cccnc3)C(=O)O2)cc1`: “inactive”; `C/C(=N\Nc1ccc(Cl)cc1)c1c(O)cc(C)oc1=O`: “inactive”; `CN(C)c1ccc(NC(=O)COC(=O)c2cc(Cl)ccc2[N+](=O)[O-])cc1`: “inactive”.

For the compound `O=C(Nc1cccc(Cl)c1)C1COc2ccccc2O1` (stereo not drawn), the compound was classed as inactive.

In the case of `O=C(Nc1ccc([N+](=O)[O-])cc1)C1COc2ccccc2O1` (stereo not drawn), the compound was classed as inactive. The entry for `O=C(Nc1ccc(Cl)cn1)C1COc2ccccc2O1` (stereo not drawn) is “inactive”; for `Cn1cccc1/C=N\NC(=O)C1COc2ccccc2O1` (stereo not drawn) it is “inactive”.

As for `O=C(Nc1cccc([N+](=O)[O-])c1)C1COc2ccccc2O1` (stereo not drawn), the call was inactive.

Regarding `CC(C)NC(=O)C1COc2ccccc2O1` (stereo not drawn), the outcome was inactive. Next, `COc1ccc2c([N+](=O)[O-])c(N3CCCC3)[nH]c2c1`: “inactive”; `CN(C)S(=O)(=O)Oc1ccc(C(=O)Nc2cccc(C(F)(F)F)c2)cc1`: “inactive”; `COc1ccc(NC(=O)COc2ccccc2)cc1Cl`: “inactive”. Next, `COC(=O)c1cccc(NC(=O)COc2cccc([N+](=O)[O-])c2)c1`: “inactive”. For the compound `C=C(C)C1Cc2cc3ccc(=O)oc3cc2O1` (stereo not drawn), the outcome was inactive.

For `COCCNC(=O)CC(=O)N/N=C/c1cccc(C(=O)OC)c1`, the outcome was inactive. With `O=C(COC(=O)CCC(=O)c1ccc(F)cc1)Nc1ccccc1`, the outcome was inactive. Next, `O=C(CCc1c[nH]c2ccccc12)Nc1ncccc1O`: “inactive”; `COc1cccc(NC(=O)COC(=O)Cc2ccc(Br)cc2)c1`: “inactive”; `CC(=O)c1ccc(NC(=O)C(Cc2ccccc2)n2cccc2)cc1` (stereo not drawn): “inactive”. Next, `Cc1cc(C(=O)NNc2ccc(Cl)cc2)no1`: “inactive”; `COc1ccc(NC(=O)c2cc([N+](=O)[O-])ccc2O)cc1`: “inactive”. On to `Cc1ccc(CSCCNC(=O)c2cccc([N+](=O)[O-])c2)cc1`, for which the compound was classed as inactive. Next, `COc1ccc([C@@]2(O)c3c(ccc(CC=C(C)C)c3O)NC(=O)[C@@H]2OC)cc1`: “inactive”; `CN1/C(=C\C=N\NC(=O)c2cccnc2)C(C)(C)c2ccccc21`: “inactive”; `C/C(CC(=O)Nc1ccc(C)c(Cl)c1)=N\NC(=O)c1ccco1`: “inactive”. The entry for `CCc1cccc(OCCCn2ccnc2)c1` is “inactive”.

As to `O=Cc1ccc(OC2OCCOC2Oc2ccc(C=O)cc2)cc1` (stereo not drawn), the outcome was inactive.

Take `CC1=NN(C(=O)c2ccoc2C)C(O)(C(F)(F)F)C1` (stereo not drawn): the call was inactive. The entry for `CC1=NN(C(=O)c2cc(C)nn2C)C(O)(C(F)(F)F)C1` (stereo not drawn) is “inactive”; for `CC1=NN(C(=O)c2ccc(Cn3nc(C)c(Br)c3C)cc2)C(O)(C(F)(F)F)C1` (stereo not drawn) it is “inactive”. In the case of `O=C(c1ccccc1[N+](=O)[O-])N1N=C(c2ccccc2)CC1(O)C(F)(F)F` (stereo not drawn), the compound was classed as inactive.

As to `Cc1cc(C)cc(NC(=O)COC(=O)CC2CCCC2)c1`, the compound was called inactive.

In the case of `O=C(CC1CCCCC1)NCc1ccccc1`, the call was inactive.

With `Cc1cc(Cl)ccc1NNC(=O)c1cccs1`, the call was inactive. The entry for `CCN1CCN(Cc2cc(C(C)(C)C)c(O)c(C(C)(C)C)c2)CC1` is “inactive”. Regarding `COc1cc(CNCCNC(=O)c2nonc2N)ccc1OCc1ccc(Cl)cc1`, the call was inactive.

On to `O=C(NNc1ccc([N+](=O)[O-])cc1)C1CC1c1ccccc1` (stereo not drawn), for which the call was inactive. As to `CCOc1ccc(Cn2c(=O)oc3ccccc32)cc1`, the compound was classed as inactive. Take `Cc1cccc(OCC(O)Cn2c(=N)n(Cc3ccccc3)c3ccccc32)c1` (stereo not drawn): the compound was called inactive. The entry for `Cc1ccc(C(=O)N2N=C(CC(C)C)CC2(O)C(F)(F)F)o1` (stereo not drawn) is “inactive”; for `CCSc1nsc(NC(=O)Nc2ccc(F)cc2F)n1` it is “inactive”; for `O=C(C/C=N\OCc1ccc([N+](=O)[O-])cc1)Nc1ccc(Br)cc1` it is “inactive”. Turning to `C=CCc1ccc2oc(C(=O)OCC)cc(=O)c2c1O`, the call was inactive.

As for `CCC1(O)CC(c2ccccc2)=NN1C(=O)c1ccccc1F` (stereo not drawn), the result was inactive. For the compound `O=Cc1ccnc(-c2ccc(OC(=O)c3ccco3)cc2)n1`, the call was inactive. Next, `COc1ccc(/C=N/NC(=O)C(=O)NCc2cccnc2)cc1OC`: “inactive”. Take `COc1cc(/C=N/Nc2ccc(Cl)c(C(=O)O)c2)ccc1OC(=O)c1cccs1`: the call was inactive. Regarding `Cn1c(SCCOc2cccc(Cl)c2)nnc1-c1ccncc1`, the outcome was inactive. Next, `Cc1ccc(S(=O)(=O)NCC(=O)OCCOc2cccc(Cl)c2)cc1`: “inactive”. In the case of `CN(CCS(=O)(=O)c1ccc(Cl)cc1)Cc1cccnc1`, the outcome was inactive.

For `Cc1ccc(NC(=O)CCSc2nnc(-c3ccco3)o2)cc1`, the outcome was inactive. With `CCCn1nnnc1NCc1ccc(C(C)C)cc1`, the outcome was inactive.

Regarding `CCCn1nnnc1NCc1ccc(CC)cc1`, the compound was called inactive.

For the compound `CCCn1nnnc1NC(=O)COc1ccc(Br)cc1`, the compound was classed as inactive. Next, `Cc1ccc(-c2nnc(NC3CCCC3)s2)cc1`: “inactive”; `Oc1c(Br)cc(Br)cc1/C=N/c1nccs1`: “inactive”; `Cc1cccc(NC(=O)c2n[nH]c([N+](=O)[O-])c2Br)c1C`: “inactive”.

Consider `Cc1cccc(NCc2nnc(-c3ccccc3)o2)c1C`, for which the result was inactive. Consider `O=C(NCc1ccc(F)cc1)c1ccc(Br)o1`, for which the result was inactive. `C=C[C@]1(C)C=C2CCC3[C@](C)(CCC[C@@]3(C)C(=O)O)C2CC1` (stereo partly drawn): the compound was classed as inactive. Next, `CCn1nnc(NC(=O)c2ccc([N+](=O)[O-])o2)n1`: “inactive”; `O=C(Nc1ccccc1N1CCN(C(=O)c2ccc(Cl)cc2)CC1)c1ccc([N+](=O)[O-])o1`: “inactive”; `CC1CCN(C(=O)C2COc3ccccc3O2)CC1` (stereo not drawn): “inactive”. For the compound `O=C(c1ccc(Br)o1)N1CCC(Cc2ccccc2)CC1`, the compound was classed as inactive.

Consider `O=C1NC2(CCC3(CC2)OCCO3)NN1c1ccc(Cl)cc1`, for which the compound was classed as inactive. Turning to `NC(=O)c1ccc(-c2ccc(Br)cc2)o1`, the compound was called inactive.

For the compound `O=C(COC(=O)Cc1ccc(Br)cc1)Nc1ccc(N2CCOCC2)cc1`, the compound was called inactive. In the case of `Cc1c(NC(=O)c2coc(=O)c(Br)c2)c(=O)n(-c2ccccc2)n1C`, the outcome was inactive.

Consider `O=C(NC1=NCCS1)c1ccc(-c2ccc(Cl)cc2)o1`, for which the compound was classed as inactive.

As for `COc1ccc(N=N/C(=C\O)C(=O)c2cccs2)cc1`, the compound was called inactive. Turning to `COc1ccc(C(=O)COC(=O)CCC(=O)c2cccs2)cc1`, the result was inactive. Turning to `CC(CCc1ccccc1)NC(=O)COC(=O)c1cccs1` (stereo not drawn), the compound was classed as inactive. Next, `CC(C)(NO)/C(=N\O)c1ccccc1`: “inactive”. Next, `CCC1CCc2sc(C(=O)NCC3CCCO3)cc2C1` (stereo not drawn): “inactive”; `CCc1cc(C(c2ccncc2)N2CCN(C)CC2)c(NC(=O)c2ccccc2)s1` (stereo not drawn): “inactive”; `CC(C)(C)c1ccc(C(=O)N2CCCC2)s1`: “inactive”. Regarding `COc1ccccc1N1CCN(C(=O)CCn2c(=O)[nH]c3ccsc3c2=O)CC1`, the call was inactive.

Regarding `CC(=O)Oc1ccc(N(C(C)=O)S(=O)(=O)c2cccs2)c2ccccc12`, the compound was called inactive. Next, `COc1cccc(OCC(=O)NNC(=O)c2cccs2)c1`: “inactive”.

Turning to `COc1ccc(-c2nc(C=O)cs2)cc1`, the compound was classed as inactive. Regarding `COc1ccc(-c2cc(O)cc(O)c2)cc1`, the compound was classed as inactive. The entry for `CCc1ccc(C(C)NC(=O)C2CCCO2)cc1` (stereo not drawn) is “inactive”; for `NC(N)=N/N=C/c1cccc([N+](=O)[O-])c1O` it is “inactive”. Turning to `Cc1ccc2cc(/C=N/NC(=O)[C@H](C)NC(=O)OC(C)(C)C)c(Cl)nc2c1`, the outcome was inactive. Next, `CCOc1ccc(NC(=O)CCc2ccc(C)o2)cc1`: “inactive”; `COCC(=O)Nc1ccccc1NC(C)=O`: “inactive”.

In the case of `Cc1cccc(NC(=O)CO/N=C/c2ccc3c(c2)OCO3)c1`, the call was inactive. The entry for `CCOC(=O)C(=CNNc1cccc(Cl)c1)C(=O)OCC` is “inactive”; for `COc1ccc(C(=O)CCNc2ccc(F)cc2)cc1` it is “inactive”; for `O=C(CN1CCN(c2ccccc2)CC1)Nc1nnc(-c2ccccc2)s1` it is “inactive”. The entry for `CCc1nnc(NC(=O)CN2CCN(Cc3ccc(F)cc3)CC2)s1` is “inactive”.

The values above are taken from PubChem BioAssay AID492952 (Southern Research Specialized Biocontainment Screening …, 2010).
